We go through seven molecules from PubChem BioAssay (NCI).

The panel holds about 83,000 compounds, 20% with a hit somewhere; the sample as a whole holds those more often.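 Percent growth is the endpoint: 0 to 100 indicates growth inhibition (40 means 60% inhibition), 0 means no net growth, and negative values indicate cell death.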 Values without a mark were called inactive. The source made the active and inactive calls. Rule for the calls: active = growth percent below 10; inactive = the rest.

Test systems include SK-MEL-2 melanoma; EKVX NSCLC; SN12C renal; UO-31 renal; TK-10 renal; ACHN renal; CAKI-1 renal; A498 renal; CCRF-CEM leukemia; MOLT-4 leukemia; SR leukemia; RPMI-8226 leukemia; OVCAR-8 ovarian; OVCAR-5 ovarian; OVCAR-4 ovarian; SK-OV-3 ovarian; IGROV1 ovarian; OVCAR-3 ovarian; HS 578T breast; NCI/ADR-RES ovarian.
What all share (assay): NCI-60 one-dose screen, 48 h (100 = growth as untreated, 0 = no growth, -100 = all killed)
Holding throughout (conditions): 10 µM unless noted

On to `O=C1Nc2c(ccc(Cl)c2Cl)/C1=C\c1cc(C(F)(F)F)cc(C(F)(F)F)c1`, for which the growth is 38.4% in the assay with SK-MEL-2 melanoma; 26.9% in the assay on EKVX NSCLC; 14.2% in the assay with SN12C renal; 16.6% in the assay with UO-31 renal; 26% with TK-10 renal; 8.13% (active) with ACHN renal. The growth in the assay on CAKI-1 renal was 8.62% (active); in the assay on A498 renal, -23.7% (active); in the assay with CCRF-CEM leukemia, 30.8%; in the assay on MOLT-4 leukemia, -14.2% (active); in the assay on SR leukemia it was -41.1% (active); in the assay on RPMI-8226 leukemia, 25.6%. Further, the growth in the assay with OVCAR-8 ovarian was 27.1%; with OVCAR-5 ovarian it was -28.8% (active); in the assay with OVCAR-4 ovarian, 9.67% (active); with SK-OV-3 ovarian it was 59.9%; in the assay with IGROV1 ovarian, 3.13% (active); in the assay with OVCAR-3 ovarian it was -34.2% (active). Besides, the growth in the assay on HS 578T breast is -37.6% (active); in the assay on NCI/ADR-RES ovarian, 8.35% (active).

Regarding `Cc1ccc(C2=NN3C(C2)c2cc(Br)ccc2OC32CCN(Cc3ccccc3)CC2)o1` (stereo not given), the growth was 100% in the assay on SK-MEL-2 melanoma; 86.3% in the assay on EKVX NSCLC; 91.5% in the assay with SN12C renal; 58.6% in the assay on UO-31 renal; 116% in the assay on TK-10 renal; 98.7% in the assay on ACHN renal. Besides, the growth is 71.6% in the assay with CAKI-1 renal; 105% in the assay with A498 renal; 80.3% in the assay on CCRF-CEM leukemia; 79.6% in the assay with MOLT-4 leukemia; 90.2% in the assay with SR leukemia; 80.8% with RPMI-8226 leukemia. The growth with OVCAR-8 ovarian is 98.8%; in the assay on OVCAR-5 ovarian, 109%; in the assay on OVCAR-4 ovarian, 94.3%; with SK-OV-3 ovarian it was 93.7%; in the assay with IGROV1 ovarian, 82.1%; in the assay on OVCAR-3 ovarian, 96.6%. The growth was 92% in the assay on HS 578T breast and 94% in the assay with NCI/ADR-RES ovarian.

As to `CCOc1nc(-c2ccccc2)cc2c(O)c(C(=O)O)[nH]c(=O)c12`, the growth in the assay on SK-MEL-2 melanoma was 95.3%; in the assay with EKVX NSCLC, 98.2%; in the assay on SN12C renal, 111%; with UO-31 renal, 87.1%; in the assay with TK-10 renal, 134%; with ACHN renal, 100%. In addition, the growth in the assay with CAKI-1 renal is 105%; in the assay with A498 renal it was 119%; in the assay on CCRF-CEM leukemia, 83%; in the assay with MOLT-4 leukemia, 92.4%; in the assay with SR leukemia, 98.1%; in the assay with RPMI-8226 leukemia it was 58.1%. The growth is 107% in the assay with OVCAR-8 ovarian; 104% with OVCAR-5 ovarian; 99% with OVCAR-4 ovarian; 97.5% with SK-OV-3 ovarian; 96.1% with IGROV1 ovarian; 101% in the assay on OVCAR-3 ovarian. The growth in the assay with HS 578T breast was 104%; in the assay with NCI/ADR-RES ovarian, 60.9%.

For the molecule `Fc1ccc2[nH]cc(SSc3c[nH]c4ccc(F)cc34)c2c1`, the growth with SK-MEL-2 melanoma is 62.8%; with EKVX NSCLC, 14.2%; in the assay on SN12C renal, 65.1%; with UO-31 renal, 21.5%; in the assay on TK-10 renal, 84.6%; in the assay with ACHN renal it was 55.1%. Further, the growth with CAKI-1 renal was 32.6%; in the assay on A498 renal, 35%; in the assay with CCRF-CEM leukemia it was 15.9%; with MOLT-4 leukemia, 14%; with SR leukemia, -29.4% (active); in the assay on RPMI-8226 leukemia it was -14% (active). Moreover, the growth was 40.5% in the assay with OVCAR-8 ovarian; 46.8% in the assay on OVCAR-5 ovarian; 46.6% with OVCAR-4 ovarian; 95.2% in the assay with SK-OV-3 ovarian; 77.8% in the assay with IGROV1 ovarian; 50.5% in the assay with OVCAR-3 ovarian. The growth with HS 578T breast is -29.2% (active); in the assay on NCI/ADR-RES ovarian it was 17.4%.

Consider `CCN(CC)S(=O)(=O)c1ccc(OC)c(NC(=O)c2[nH]c(C)c3c2CCCCC3=O)c1`, for which the growth in the assay with SK-MEL-2 melanoma was 55.3%; in the assay on EKVX NSCLC, 43.5%; in the assay on SN12C renal, 42%; in the assay with UO-31 renal, 14.4%; in the assay on TK-10 renal, 13.5%; in the assay with ACHN renal, 31.1%. The growth is 15.1% in the assay with CAKI-1 renal; 15.1% in the assay on A498 renal; 55.7% with CCRF-CEM leukemia; 64.9% in the assay on MOLT-4 leukemia; 43.4% in the assay with SR leukemia; 16.7% in the assay with RPMI-8226 leukemia. Further, the growth is 41.1% in the assay with OVCAR-8 ovarian; 54.1% with OVCAR-5 ovarian; 49.5% with OVCAR-4 ovarian; 20.4% with SK-OV-3 ovarian; 24.8% in the assay on IGROV1 ovarian; 39% in the assay on OVCAR-3 ovarian. Further, the growth with HS 578T breast was 16.4%; in the assay on NCI/ADR-RES ovarian it was 40.2%.

For the molecule `CSc1nc2c(c(=O)[nH]1)C1(C(=O)Nc3ccccc31)c1c(nc(SC)[nH]c1=O)N2`, the growth was 105% with SK-MEL-2 melanoma; 108% with EKVX NSCLC; 102% with SN12C renal; 87.1% in the assay on UO-31 renal; 110% with TK-10 renal; 103% with ACHN renal. The growth with CAKI-1 renal was 103%; in the assay with A498 renal, 116%; in the assay with CCRF-CEM leukemia it was 109%; in the assay on MOLT-4 leukemia it was 108%; in the assay with SR leukemia it was 98.8%; in the assay with RPMI-8226 leukemia, 108%. Besides, the growth in the assay with OVCAR-8 ovarian was 110%; in the assay with OVCAR-5 ovarian it was 93.9%; in the assay on OVCAR-4 ovarian, 109%; in the assay on SK-OV-3 ovarian, 114%; in the assay with IGROV1 ovarian, 102%; in the assay on OVCAR-3 ovarian it was 105%. Also, the growth with HS 578T breast is 106%; in the assay on NCI/ADR-RES ovarian, 108%.

Turning to `CCn1c(Cc2ccccc2Nc2c(Cl)cccc2Cl)nnc1SCC(=O)NN1C(=O)/C(=C/c2cc(OC)c(O)c(OC)c2)SC1=S`, the growth with SK-MEL-2 melanoma was 30.7%; in the assay on EKVX NSCLC, 60.2%; with SN12C renal it was 54.8%; in the assay on UO-31 renal it was 59.6%; in the assay with TK-10 renal, 70%; with ACHN renal it was 58.9%. In addition, the growth in the assay on CAKI-1 renal is 37%; in the assay with A498 renal, 20.6%; with CCRF-CEM leukemia it was 19.1%; with MOLT-4 leukemia, 23.1%; in the assay with SR leukemia it was 21.4%; with RPMI-8226 leukemia, 47%. For the same molecule, the growth in the assay with OVCAR-8 ovarian was 60%; with OVCAR-5 ovarian, 55.5%; in the assay with OVCAR-4 ovarian, 74%; in the assay on SK-OV-3 ovarian it was 23.2%; in the assay on IGROV1 ovarian, 42.9%; with OVCAR-3 ovarian, 7.37% (active). Besides, the growth in the assay with HS 578T breast was 5.34% (active); with NCI/ADR-RES ovarian it was 88.6%.
